The values that follow come from PubChem BioAssay.

Each structure is given as a SMILES string. Activity calls are given as the source filed them.

In experiment [1] the test system is Human papillomavirus type 1a protein E7 (residues 44-93). In words: small molecules binding HPV E7 44-93 – biochemical, small-molecule microarray, residues 44-93, 635 nm fluorescence, primary screen (AID 1108).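 Further: E7 fragment applied at 1 µg/mL in TBST for 1 h at 4 C; score combines spot fluorescence with its signal to noise ratio.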 The conditions noted are these: fluorescence 635 nm, higher = more signal.
The nature of experiment [2]: hepatitis C replication reporter changes, two-sided – Huh7 cells, luciferase reporter, HCV replication inhibitor project, primary screen (AID 1109).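 Further: huh7 hepatoma cells harbouring a luciferase neomycin HCV replicon reporter; luciferase luminescence as measure of HCV replicon replication; test concentration not given here.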 The conditions noted are these: Huh7 HCV replicon luciferase reporter, 48 h; higher = more signal. For orientation: In a reporter assay the amount or activity of a reporter protein is the signal.
For experiment [3], the target named is Left-right determination factor 2 (Homo sapiens) (UniProt O00292). In words: small molecules binding LEFTY2 protein – biochemical, small-molecule microarray, 635 nm fluorescence scan, primary screen (AID 1110). As to conditions: higher = more signal.
Chain of Left-right determination factor 2 (Homo sapiens) (O00292 whole entry, looked up): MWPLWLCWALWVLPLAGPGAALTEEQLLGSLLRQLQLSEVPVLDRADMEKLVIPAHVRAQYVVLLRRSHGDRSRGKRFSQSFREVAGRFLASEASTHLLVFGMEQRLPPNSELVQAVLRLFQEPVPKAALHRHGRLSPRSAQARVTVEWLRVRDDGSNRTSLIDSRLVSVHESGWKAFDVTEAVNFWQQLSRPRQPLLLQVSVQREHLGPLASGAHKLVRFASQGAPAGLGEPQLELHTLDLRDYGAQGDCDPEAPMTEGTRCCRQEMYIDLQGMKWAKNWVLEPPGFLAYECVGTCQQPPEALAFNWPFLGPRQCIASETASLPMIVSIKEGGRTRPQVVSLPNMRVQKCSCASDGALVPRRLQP
Experiment [4] deals with Calmodulin-1 (Homo sapiens) (UniProt P0DP23). In words: small molecules binding calmodulin-1 with EGTA – biochemical, small-molecule microarray, Cy5-labelled CALM1, profiling panel (AID 1111).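 Further: labelled calmodulin applied in Tris saline Tween buffer holding calcium plus EGTA and DTT.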 The conditions noted are these: Cy5-CALM1 binding fluorescence, higher = more signal.
Experiment [5] has the same target. Briefly: small molecules binding Ca-loaded calmodulin-1 – biochemical, small-molecule microarray, Cy5-labelled CALM1, plus calcium, artefact control for SMM control-protein annotation, profiling panel (AID 1112).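 Further: score merges spot fluorescence with signal to noise from triplicate slides.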 The conditions noted are these: Cy5-CALM1 binding fluorescence, higher = more signal.
Experiment [6] can be described thus: probe aWnt5a binding to arrayed compounds – biochemical, biotinylated probe, 635/667 nm fluorescence, primary screen (AID 1113).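 Further: score merges 667 nm fluorescence intensity with signal-to-noise per printed feature.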 The conditions noted are these: small-molecule microarray, higher = more signal.
The nature of experiment [7]: probe aShh binding to arrayed compounds – biochemical, biotinylated probe, 635/667 nm fluorescence, primary screen (AID 1114).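 Further: probe is biotin-labelled aShh protein from a stem cell growth factor screen; measures binding of labelled protein to compounds printed on the slide; score merges feature fluorescence at 667 nm with signal-to-noise.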 As to conditions: small-molecule microarray, higher = more signal.
Experiment [8] in a line: probe aNog binding to arrayed compounds – biochemical, biotinylated probe, 635/667 nm fluorescence, primary screen (AID 1115).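 Further: probe is biotinylated aNog protein used at 0.15 µg/mL for 1 h at 4 C; z-score combines 667 nm fluorescence of each spot with its signal to noise.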 The conditions noted are these: small-molecule microarray, higher = more signal.
For experiment [9], the target named is Torsin-1A-interacting protein 1 (Homo sapiens) (UniProt Q5JTV8). Briefly: compound microarray binding of lysate hLAP1 – cell lysate, small-molecule microarray, COS7 lysate, 635/667 nm fluorescence, primary screen (AID 1116). As to conditions: 635 nm fluorescence, higher = more signal.
Chain of Torsin-1A-interacting protein 1 (Homo sapiens) (Q5JTV8 whole entry, looked up): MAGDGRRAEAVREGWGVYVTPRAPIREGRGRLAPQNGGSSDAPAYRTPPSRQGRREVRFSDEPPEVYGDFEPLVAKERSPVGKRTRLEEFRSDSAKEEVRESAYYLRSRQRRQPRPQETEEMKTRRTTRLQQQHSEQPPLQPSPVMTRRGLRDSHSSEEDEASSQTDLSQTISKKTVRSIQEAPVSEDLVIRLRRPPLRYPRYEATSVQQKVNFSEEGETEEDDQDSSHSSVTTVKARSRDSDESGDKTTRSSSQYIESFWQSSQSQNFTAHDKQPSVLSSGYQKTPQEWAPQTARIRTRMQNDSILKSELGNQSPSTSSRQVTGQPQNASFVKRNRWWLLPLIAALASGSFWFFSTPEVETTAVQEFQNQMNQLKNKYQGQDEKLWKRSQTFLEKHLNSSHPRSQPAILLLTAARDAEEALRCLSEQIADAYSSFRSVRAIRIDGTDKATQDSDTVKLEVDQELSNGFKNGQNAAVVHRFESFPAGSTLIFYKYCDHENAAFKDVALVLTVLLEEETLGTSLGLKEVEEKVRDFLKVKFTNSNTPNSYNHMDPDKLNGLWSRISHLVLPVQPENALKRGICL
The target of experiment [10] is Alpha-bungarotoxin (Bungarus multicinctus) (UniProt P60615). Briefly: compounds binding labelled alpha-BTX control protein – biochemical, small-molecule microarray, Alexa647 label, 635/667 nm fluorescence, artefact control for SMM control protein annotation, profiling panel (AID 1117). The conditions noted are these: alpha-BTX-A647 binding fluorescence, higher = more signal.
Chain of Alpha-bungarotoxin (Bungarus multicinctus) (P60615 whole entry, looked up): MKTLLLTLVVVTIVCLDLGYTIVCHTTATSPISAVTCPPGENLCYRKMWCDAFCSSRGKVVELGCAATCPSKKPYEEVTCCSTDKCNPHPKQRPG

The next experiment has as its target Albumin (Bos taurus) (UniProt P02769). Briefly: compounds binding labelled BSA control protein – biochemical, small-molecule microarray, Alexa647 label, 635/667 nm fluorescence, artefact control for SMM control protein annotation, profiling panel (AID 1118).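 Further: score merges 667 nm emission intensity and signal-to-noise per printed compound spot.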 As to conditions: BSA-A647 binding, fluorescence 635 nm, higher = more signal.
Experiment [11] can be described thus: probe aXIP binding to arrayed compounds – biochemical, NeuroSMM set, 635/667 nm fluorescence, primary screen (AID 1119).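 Further: probe is the protein aXip251-270 applied at 1 µg/mL to compound-printed slides; binding of probe to printed compounds measured as 667 nm fluorescence plus signal to noise.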 The conditions noted are these: small-molecule microarray, higher = more signal, called active from +8 up or from −8 down.
A short description of experiment [12]: probe aNOTCH3 binding on compound microarray – biochemical, small-molecule microarray, 635/667 nm fluorescence, primary screen (AID 1120).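 Further: probe is a biotin-tagged antibody raised against NOTCH3 rather than NOTCH3 protein; score merges spot fluorescence near 667 nm with spot signal to noise.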 The conditions noted are these: higher = more signal.
Experiment [13] can be described thus: probe aNOTCH2 binding on compound microarray – biochemical, small-molecule microarray, 635/667 nm fluorescence, primary screen (AID 1121).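 Further: score merges feature fluorescence read at 667 nm with its signal to noise.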 The conditions noted are these: higher = more signal.
Experiment [14] concerns the target Carbonic anhydrase 2 (Homo sapiens) (UniProt P00918). Briefly: compounds binding carbonic anhydrase 2 – biochemical, small-molecule microarray, Alexa647-labelled CAII, profiling panel (AID 1122). The conditions noted are these: CAII-A647 binding fluorescence, higher = more signal.
The nature of experiment [15]: COS7 lysate on small-molecule microarray, probe aHis, 635 nm (AID 1123).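 Further: z-score combines 667nm fluorescence intensity with signal-to-noise per printed compound spot.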 The conditions noted are these: COS7 cell lysate, fluorescence, higher = more signal.
Experiment [16] in a line: probe aLAP1 signal on lysate-treated microarray – cell lysate, small-molecule microarray, COS7 lysate, primary screen (AID 1124).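 Further: lysate comes from COS7 cells expressing LAP1 and is applied at 0.3 µg/mL; score merges spot fluorescence near 667 nm with signal-to-noise over triplicate slides.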 The conditions noted are these: probe aLAP1, fluorescence, higher = more signal.
In the next experiment the test system is Sam68 (KHDRBS1). Briefly: compounds binding KHDRBS1 protein – biochemical, small-molecule microarray, 635 nm fluorescence, primary screen (AID 1125).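 Further: score merges 667 nm channel intensity with signal to noise over triplicate slides.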 The conditions noted are these: higher = more signal.
The test system of experiment [17] is Chordin-like protein 2 (CHRDL2). In words: compounds binding chordin-like 2 – biochemical, small-molecule microarray, 635 nm fluorescence, primary screen (AID 1126).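 Further: printed compound slides probed with Chrdl2 protein at 4 µg/mL for 1 h at 4 C; score merges 667 nm emission intensity with signal to noise over three replicate slides.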 As to conditions: fluorescence 635 nm, higher = more signal.
Experiment [18] addresses Concanavalin-A (Canavalia ensiformis) (UniProt P02866). In words: compounds binding concanavalin A lectin – biochemical, small-molecule microarray, Alexa647 label, 635 nm, artefact control for SMM control protein annotation, primary screen (AID 1127).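 Further: z combines 667 nm emission intensity with signal-to-noise across three replicate slides.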 As to conditions: ConA-A647 binding fluorescence, higher = more signal.

Chain of Albumin (Bos taurus) (P02769 whole entry, looked up): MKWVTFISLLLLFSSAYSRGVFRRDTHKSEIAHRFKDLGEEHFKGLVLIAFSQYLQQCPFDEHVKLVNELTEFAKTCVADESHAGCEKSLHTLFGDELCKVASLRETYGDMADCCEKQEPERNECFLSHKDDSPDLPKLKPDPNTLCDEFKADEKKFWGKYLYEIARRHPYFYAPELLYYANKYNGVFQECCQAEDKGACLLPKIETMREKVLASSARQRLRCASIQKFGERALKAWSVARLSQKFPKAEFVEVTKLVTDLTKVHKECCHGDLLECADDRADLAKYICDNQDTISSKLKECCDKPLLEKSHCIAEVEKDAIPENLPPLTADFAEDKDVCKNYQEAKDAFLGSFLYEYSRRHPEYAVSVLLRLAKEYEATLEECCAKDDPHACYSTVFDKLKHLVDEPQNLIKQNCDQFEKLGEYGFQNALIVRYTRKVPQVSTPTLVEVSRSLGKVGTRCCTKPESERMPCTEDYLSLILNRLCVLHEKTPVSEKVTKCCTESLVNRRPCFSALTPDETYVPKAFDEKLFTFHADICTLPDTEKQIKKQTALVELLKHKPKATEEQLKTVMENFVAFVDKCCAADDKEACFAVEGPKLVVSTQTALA
Chain of Concanavalin-A (Canavalia ensiformis) (P02866 whole entry, looked up): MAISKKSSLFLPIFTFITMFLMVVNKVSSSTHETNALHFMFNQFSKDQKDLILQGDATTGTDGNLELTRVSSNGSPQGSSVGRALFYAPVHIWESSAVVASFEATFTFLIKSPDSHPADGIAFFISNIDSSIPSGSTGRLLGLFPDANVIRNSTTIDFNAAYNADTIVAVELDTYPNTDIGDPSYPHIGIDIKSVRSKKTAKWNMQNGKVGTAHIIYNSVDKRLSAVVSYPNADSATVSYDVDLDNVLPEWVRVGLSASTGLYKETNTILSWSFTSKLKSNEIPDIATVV

Take `COc1ccc(C#Cc2ccc3c(c2)[C@]2(C(=O)N3)[C@H](c3ccc(OCCO)cc3)N3[C@H](c4ccccc4)[C@H](c4ccccc4)OC(=O)[C@H]3[C@@H]2C(=O)N2CCN(c3ncccn3)CC2)cc1`: the composite z-score in experiment [1] was 1.25; in [3], 0.201; in experiment [4], 1.91; in experiment [5], 0.722; in experiment [6], -0.252; in experiment [7], -0.262. The composite z-score in [8] is -0.474; in experiment [9], 0.45; in [10], 0.235; with Albumin (Bos taurus), 0.716; in experiment [12] it was -0.156; in [13], -0.157. Also, the composite z-score in experiment [14] was 0.39; in [15], 0.873; in experiment [16], 0.324; in the experiment with Sam68 (KHDRBS1) it was 0.514; in [17], -0.233; in experiment [18], 1.04. In [2], this molecule yielded a z-score of -1.18. In experiment [11], the composite Z-score was -0.912 (inactive).
Consider `CC(C)CN1C(=O)[C@@]2(Cc3ccccc31)c1ccccc1C(=O)N(Cc1ccccc1)[C@H]2c1ccc(CO)cc1`, for which the composite z-score in [1] was -0.587; in experiment [3], -0.757; in [4], -0.361; in [5], -0.195; in experiment [6], -0.096; in [7] it was -0.206. In addition, the composite z-score in [8] was -0.175; in experiment [9], -0.845; in experiment [10], -0.0612; with Albumin (Bos taurus), 0.488; in experiment [12], -0.197; in experiment [13], -0.138. Moreover, the composite z-score is 0.441 in experiment [14]; 0.179 in experiment [15]; 0.254 in [16]; -1.72 in the experiment with Sam68 (KHDRBS1); -1.03 in [17]; -0.616 in experiment [18]. This molecule returned a z-score in experiment [2] of 0.15. Further, the composite Z-score in [11] is 0.671 (inactive).
On to `O=C1N(CCS(=O)(=O)c2ccccc2)Cc2ccccc2C[C@@]12COC(c1ccc(OCCCO)cc1)=N2`, for which the composite z-score in experiment [1] is 1.08; in experiment [3] it was 0.906; in experiment [4] it was 0.303; in [5], 0.87; in experiment [6], 0.0561; in experiment [7], -0.0858. Also, the composite z-score is 0.618 in experiment [8]; 1.56 in experiment [9]; 2.33 in experiment [10]; -0.0401 in the experiment with Albumin (Bos taurus); 0.384 in [12]; -0.0651 in experiment [13]. Further, the composite z-score in experiment [14] was determined as 0.585; in [15] it was 2.55; in experiment [16], 0.203; in the experiment with Sam68 (KHDRBS1) it was 1.32; in experiment [17] it was 0.825; in [18] it was 1.17. This molecule showed a z-score in experiment [2] of -2.31. Also, the composite Z-score in experiment [11] is 0.319 (inactive).
Turning to `[N-]=[N+]=NCc1ccccc1C[C@]1(C(=O)NCCN2CCOCC2)COC(c2ccc(OCCCO)cc2)=N1`, the composite z-score is 1.44 in [1]; -0.389 in [3]; 0.74 in experiment [4]; -0.096 in experiment [5]; 0.0479 in experiment [6]; -0.0119 in experiment [7]. In addition, the composite z-score is -0.509 in experiment [8]; 0.555 in [9]; -0.0034 in experiment [10]; 0.854 in the experiment with Albumin (Bos taurus); 0.116 in [12]; -0.106 in experiment [13]. Also, the composite z-score in experiment [14] was 0.353; in [15], 2.31; in experiment [16] it was 1.47; with Sam68 (KHDRBS1) it was 1.29; in [17] it was -0.519; in experiment [18], 0.0927. Besides, in experiment [2], the z-score is -1.79. Further, the composite Z-score in experiment [11] is 0.689 (inactive).
As to `[N-]=[N+]=Nc1ccccc1C[C@]1(C(=O)NCCN2CCOCC2)N=C(c2ccc(OCCCO)cc2)O[C@H]1c1ccccc1N=[N+]=[N-]`, the composite z-score in experiment [1] was 1.12; in experiment [3], 0.863; in [4] it was 1.1; in experiment [5], -0.198; in experiment [6], 0.136; in [7] it was -0.138. Moreover, the composite z-score worked out at 1.85 in experiment [8]; 1.51 in experiment [9]; 1.12 in experiment [10]; 0.892 with Albumin (Bos taurus); 0.505 in experiment [12]; 0.141 in [13]. Also, the composite z-score in experiment [14] stood at 0.584; in [15], 2.84; in [16], 0.505; with Sam68 (KHDRBS1), 1.29; in [17], 0.415; in experiment [18], 1.15. In [2], the z-score is -2.49. In addition, in experiment [11], the composite Z-score is 0.241 (inactive).
